We go through seven molecules from PubChem BioAssay (NCI).

About 83,000 compounds went through this panel and 20% of them were active in at least one assay; those are over-represented in the sample as a whole.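 Growth was measured after 48 h exposure to one concentration of compound in 96-well plates. Values under 10 count as active.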 Unmarked numbers belong to inactive results. Calls of active or inactive are those of the source.

Among the test systems are HCT-15 colon; HT29 colon; SNB-75 CNS; SNB-19 CNS; U251 CNS; PC-3 prostate; SK-MEL-5 melanoma; UACC-62 melanoma; LOX IMVI melanoma; SK-MEL-28 melanoma; SK-MEL-2 melanoma; EKVX NSCLC; SN12C renal; UO-31 renal; TK-10 renal; ACHN renal; CAKI-1 renal; A498 renal; CCRF-CEM leukemia; MOLT-4 leukemia.
Holding throughout (assay): NCI-60 one-dose screen, 48 h (100 = growth as untreated, 0 = no growth, -100 = all killed)
Holding throughout (settings): 10 µM

Regarding `Cc1ccc(/C(CSc2nnc(-c3c[nH]c4ccccc34)n2-c2ccccc2)=N/O)cc1`, the growth was -62.4% (active) in the experiment with HCT-15 colon; 6.35% (active) in the experiment with HT29 colon; -44.2% (active) in the experiment with SNB-75 CNS; -18.5% (active) with SNB-19 CNS; 10.4% in the experiment with U251 CNS; -46.5% (active) with PC-3 prostate. The growth in the experiment with SK-MEL-5 melanoma is 34.1%; in the experiment on UACC-62 melanoma, -52.6% (active); with LOX IMVI melanoma it was -88.2% (active); in the experiment on SK-MEL-28 melanoma, 62.5%; in the experiment with SK-MEL-2 melanoma, 62.7%; with EKVX NSCLC it was 28.3%. In addition, the growth is -36.7% (active) in the experiment with SN12C renal; 6.45% (active) with UO-31 renal; -65.1% (active) in the experiment on TK-10 renal; -61.7% (active) in the experiment with ACHN renal; -27.4% (active) in the experiment with CAKI-1 renal; 91.9% in the experiment with A498 renal. Moreover, the growth in the experiment with CCRF-CEM leukemia is -35% (active); in the experiment on MOLT-4 leukemia, -27.8% (active).
On to `Cc1cc(C)cc(Oc2cccc(-c3c(C)nnn3C3CCN(CCN(C)C)CC3)n2)c1`, for which the growth in the experiment on HCT-15 colon is 7.96% (active); in the experiment with HT29 colon, 11%; in the experiment with SNB-75 CNS, 16.7%; in the experiment with SNB-19 CNS, 47.7%; with U251 CNS, 36.5%; with PC-3 prostate, 37.7%. The growth in the experiment with SK-MEL-5 melanoma was -53.4% (active); in the experiment with UACC-62 melanoma, 18.2%; in the experiment on LOX IMVI melanoma it was 2.35% (active); with SK-MEL-28 melanoma it was 19%; in the experiment with SK-MEL-2 melanoma, 38.7%; with EKVX NSCLC, 39.7%. In addition, the growth in the experiment on SN12C renal was 41.4%; with UO-31 renal it was 15.8%; with TK-10 renal, 21.1%; in the experiment on ACHN renal it was 26.2%; in the experiment on CAKI-1 renal it was 7.83% (active); with A498 renal, 56.4%. For the same molecule, the growth is 16.7% in the experiment with CCRF-CEM leukemia and 30.8% with MOLT-4 leukemia.
On to `CC(=O)c1ccc(Nc2nc(SCCC(C)C)nc(-c3ccc(F)cc3)c2C#N)cc1`, for which the growth in the experiment with HCT-15 colon is 63.8%; in the experiment with HT29 colon, 47.9%; with SNB-75 CNS, 52.3%; with SNB-19 CNS, 20.4%; in the experiment on U251 CNS, 2.09% (active); in the experiment on PC-3 prostate, 80.2%. The growth in the experiment on SK-MEL-5 melanoma was 93.8%; with UACC-62 melanoma it was 89.8%; with LOX IMVI melanoma it was 5.44% (active); in the experiment on SK-MEL-28 melanoma, 83.5%; with SK-MEL-2 melanoma it was 117%; in the experiment on EKVX NSCLC, 52.7%. Moreover, the growth was 22.7% in the experiment on SN12C renal; 24.7% in the experiment with UO-31 renal; 6.32% (active) with TK-10 renal; -42.9% (active) in the experiment with ACHN renal; 16.2% in the experiment with CAKI-1 renal; 15.6% in the experiment on A498 renal. Besides, the growth with CCRF-CEM leukemia was 86.9%; with MOLT-4 leukemia, 76.9%.
As to `O=C1Nc2cc(-c3ccc(NC(=O)c4cccc([N+](=O)[O-])c4)cc3)ccc2/C1=C/c1ccc[nH]1`, the growth in the experiment on HCT-15 colon was 55.3%; in the experiment with HT29 colon, 102%; in the experiment on SNB-75 CNS it was 223%; in the experiment on SNB-19 CNS it was 94.5%; with U251 CNS, 99.3%; in the experiment with PC-3 prostate, 66.2%. Also, the growth with SK-MEL-5 melanoma was 104%; in the experiment on UACC-62 melanoma it was 63.7%; in the experiment with LOX IMVI melanoma it was 86.9%; with SK-MEL-28 melanoma, 97.1%; in the experiment with SK-MEL-2 melanoma it was 51.4%; with EKVX NSCLC, 66.5%. Moreover, the growth is 101% in the experiment with SN12C renal; 67.2% with UO-31 renal; 108% in the experiment with TK-10 renal; 59.6% in the experiment with ACHN renal; 97.8% in the experiment on CAKI-1 renal; 149% with A498 renal. In addition, the figures for the growth in the experiment with CCRF-CEM leukemia and in the experiment with MOLT-4 leukemia were 91.2% and 73.8%, respectively.
For `CN1C(=O)/C(=C/c2nccs2)SC1=S`, the growth is 68.8% with HCT-15 colon; 99.4% in the experiment with HT29 colon; 66.4% with SNB-75 CNS; 90.5% in the experiment on SNB-19 CNS; 90.7% in the experiment on U251 CNS; 109% with PC-3 prostate. Besides, the growth in the experiment with SK-MEL-5 melanoma is 96.6%; in the experiment with UACC-62 melanoma, 79%; in the experiment with LOX IMVI melanoma, 62.7%; with SK-MEL-28 melanoma it was 95.8%; with SK-MEL-2 melanoma, 96.9%; in the experiment with EKVX NSCLC, 80.7%. In addition, the growth is 75.8% with SN12C renal; 78.7% with UO-31 renal; 162% with TK-10 renal; 88.1% in the experiment with ACHN renal; 72.9% with CAKI-1 renal; 109% in the experiment with A498 renal. Further, the growth in the experiment on MOLT-4 leukemia was 98.8%.
With `COc1nccnc1NS(=O)(=O)c1ccc(NC2=C(Cl)C(=O)c3nc(C)ccc3C2=O)cc1`, the growth in the experiment with HCT-15 colon was 93.7%; in the experiment with HT29 colon, 120%; with SNB-75 CNS, 111%; in the experiment on SNB-19 CNS, 97.9%; in the experiment on U251 CNS, 96.9%; in the experiment with PC-3 prostate, 80.2%. The growth is 100% in the experiment on SK-MEL-5 melanoma; 101% in the experiment with UACC-62 melanoma; 71.7% with LOX IMVI melanoma; 121% with SK-MEL-28 melanoma; 113% with SK-MEL-2 melanoma; 88.2% in the experiment with EKVX NSCLC. In addition, the growth with SN12C renal is 99.1%; in the experiment with UO-31 renal it was 74.5%; with TK-10 renal, 132%; with ACHN renal it was 109%; with CAKI-1 renal, 88.7%; with A498 renal, 94%. Further, the growth in the experiment on CCRF-CEM leukemia was 97%; with MOLT-4 leukemia it was 94.8%.
Consider `COC(=O)C(Cc1ccc(O)c(O)c1)NC(=O)C(CSC/C=C(\C)CCCC(C)CCCC(C)CCCC(C)C)NC(C)=O` (stereo not drawn), for which the growth in the experiment with HCT-15 colon was 15.5%; with HT29 colon, 40.5%; with SNB-75 CNS, 42.8%; with SNB-19 CNS, 10.8%; in the experiment with U251 CNS, 4.85% (active); with PC-3 prostate it was 2.28% (active). Further, the growth in the experiment on SK-MEL-5 melanoma was 36.8%; in the experiment on UACC-62 melanoma, 13%; in the experiment with LOX IMVI melanoma, 19.7%; in the experiment with SK-MEL-28 melanoma, 25.1%; in the experiment with SK-MEL-2 melanoma it was 74.5%; with EKVX NSCLC it was 47%. In addition, the growth was 26.3% in the experiment with SN12C renal; 43.7% with UO-31 renal; 45.3% in the experiment on TK-10 renal; 31.4% in the experiment with ACHN renal; 28.4% in the experiment on CAKI-1 renal; 102% with A498 renal. Moreover, the growth in the experiment on MOLT-4 leukemia was 7.78% (active).
